The source of these data is PubChem BioAssay (NCI).

Assay in all cases: NCI-60 one-dose screen, 48 h (100 = growth as untreated, 0 = no growth, -100 = all killed)
What all share (conditions): 10 µM unless noted

The subject of assay [1] is HCT-15 colon.
Assay [2] concerns HT29 colon.
Assay [3] has as its system SNB-19 CNS.
The subject of assay [4] is U251 CNS.
Assay [5] concerns PC-3 prostate.
Assay [6] deals with SK-MEL-5 melanoma.
The test system of assay [7] is UACC-62 melanoma.
The test system of assay [8] is LOX IMVI melanoma.
The test system of assay [9] is SK-MEL-28 melanoma.
Assay [10] has as its system SK-MEL-2 melanoma.
Assay [11] concerns EKVX NSCLC.
Assay [12] concerns SN12C renal.
In assay [13] the test system is UO-31 renal.
Assay [14] deals with TK-10 renal.
The subject of assay [15] is ACHN renal.
Assay [16] concerns A498 renal.
The test system of assay [17] is CCRF-CEM leukemia.
Assay [18] has as its system MOLT-4 leukemia.
Assay [19] concerns SR leukemia.

Each structure is given as a SMILES string. About 83,000 compounds went through this panel and 20% of them were active in at least one assay; those are over-represented in the sample as a whole.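 In brief: 96-well plates, 48 h treatment, single concentration, percent growth endpoint.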 Unmarked numbers belong to inactive results. The source made the active and inactive calls. Rule for the calls: active = growth percent below 10; inactive = the rest.

With `C=C(C)[C@@H]1CCC=C2CC[C@]3(C)[C@H](CC[C@@H]4[C@@]5(C)CCCNC(C)(C)[C@@H]5CC[C@]43C)[C@H]21`, the growth in assay [1] was -17.7% (active); in [2], 3.02% (active); in [3] it was 15.3%; in assay [4], -73% (active); in [5], 38.2%; in assay [6], 81.9%. Further, the growth in assay [7] was 87.7%; in [8] it was -43.4% (active); in assay [9] it was 96.7%; in assay [10], 77.9%; in assay [11], 94.6%; in assay [12], 65.2%. The growth was 75.4% in assay [13]; 104% in [14]; 78.7% in assay [15]; 101% in assay [16]; 40.1% in assay [17]; 0.148% (active) in assay [18]. Besides, in assay [19], the growth was -25.7% (active).
For `COC(=O)/C=C/c1cc(OC)c2c(c1)[C@@H](C(=O)OC)[C@H](c1ccc(OC)c(OC)c1)O2`, the growth in assay [1] was 32.2%; in assay [2], 11%; in assay [3] it was 35%; in [4], 25.1%; in assay [5], 32.9%; in assay [6], 9.73% (active). The growth in assay [7] was 33.6%; in assay [8], 51.1%; in assay [9], 63.4%; in [10], 31.4%; in assay [11] it was 38.5%; in assay [12] it was 45.5%. Moreover, the growth in assay [13] is 45.9%; in [15] it was 44.4%; in assay [16], 22.1%; in assay [17], 18.7%; in assay [18] it was 22.9%; in assay [19], 26%.
With `O=c1[nH]nc(-c2ccccc2)c2sc(NC(=S)Nc3ccc(Cl)cc3)nc12`, the growth was 89.9% in [1]; 74.8% in assay [2]; 102% in [3]; 92.1% in [4]; 92% in assay [5]; 101% in [6]. Moreover, the growth is 92.6% in assay [7]; 92.4% in [8]; 110% in assay [9]; 85.5% in assay [10]; 83% in assay [11]; 103% in assay [12]. The growth is 84.4% in [13]; 96.5% in assay [14]; 102% in [15]; 86% in assay [16]; 79.6% in [18]; 91.7% in assay [19].
For the compound `CN(C)CSc1nc2ccccc2s1`, the growth in assay [1] is 97.9%; in assay [2], 95%; in assay [3], 110%; in [4], 103%; in assay [5], 74.8%; in assay [6], 96.9%. The growth in assay [7] was 95.9%; in [8] it was 90%; in assay [9], 108%; in assay [10], 101%; in assay [11], 87.6%; in assay [12] it was 101%. Besides, the growth is 71.8% in [13]; 119% in assay [14]; 92.6% in assay [15]; 111% in assay [16]; 83.5% in assay [17]; 99.7% in [18]. The growth in [19] was 94.1%.
With `CCCCOc1nc2ccc(C)cc2cc1/C=C/C(=O)/C=C/c1ccc2c(c1)OCO2`, the growth is 97.8% in assay [1]; 63.6% in assay [2]; 92.9% in assay [3]; 48.4% in assay [4]; 72.4% in assay [5]; 77.6% in [6]. The growth is 75.6% in assay [7]; 77.3% in [8]; 109% in assay [9]; 69.6% in assay [10]; 102% in assay [11]; 89.2% in assay [12]. Moreover, the growth in [13] was 75%; in assay [15], 103%; in assay [16], 106%; in assay [17], 75.9%; in [18], 81.5%; in [19], 42.9%.
With `N#Cc1ccc(Oc2ccc3ccc(=O)oc3c2)cc1`, the growth in assay [1] is 98%; in assay [2], 114%; in [3] it was 89.3%; in assay [4], 91.7%; in [5] it was 94.5%; in assay [6] it was 103%. In addition, the growth in [7] is 88.3%; in assay [8] it was 93.4%; in [9], 107%; in assay [10], 135%; in assay [11], 110%; in assay [12] it was 105%. Also, the growth in assay [13] is 99.1%; in assay [14], 116%; in assay [15] it was 98.2%; in [16], 99%; in assay [17] it was 101%; in assay [18], 100%. In assay [19], the growth was 82.9%.
Regarding `CCCCCCN1C(=O)CN=C1Nc1ccc2cc3ccc(NC4=NCC(=O)N4CCCCCC)cc3nc2c1`, the growth in [1] is 49%; in assay [2] it was 15.5%; in [3], 48.4%; in [4] it was 22.1%; in assay [5], 51%; in assay [6], 82.6%. Moreover, the growth in [7] is 82.6%; in assay [8] it was -41.8% (active); in assay [9] it was 85.9%; in [10], 79.9%; in assay [11], 56.9%; in [12] it was 26.7%. Also, the growth in assay [13] is 51.7%; in [14], 75.9%; in [15] it was 67.6%; in assay [16] it was 104%; in assay [17] it was 12%; in assay [18], 9.83% (active). In addition, in assay [19], the growth was 0.413% (active).
In the case of `Oc1ccc(CNNc2ccnc3c(O)cccc23)c2cccnc12`, the growth in assay [1] is 23.9%; in assay [2], 73.8%; in [3] it was 29.7%; in [4], 25.8%; in assay [5], 29.7%; in assay [6], -20.2% (active). For the same compound, the growth in [7] is 24.6%; in [8], 16.4%; in assay [9], 49.7%; in [10], 31.4%; in assay [11], 8.17% (active); in assay [12] it was 45.4%. Besides, the growth in [13] was 23.7%; in assay [14] it was 30.7%; in assay [15] it was 15.2%; in [16], 74.7%; in assay [17], 18.7%; in assay [18] it was 13.4%. Also, the growth in assay [19] is 20.4%.
